Consider 49 compounds from PubChem BioAssay AID1851 (National Center for Advancing Translational Sciences (NCATS), 2009).

Hit rate of the full screen: of about 16,000 compounds, about 5,800 (36%) were called active. Another 23% or so got no clear call; they are omitted. The list shows a part of the results. Unmarked numbers belong to inactive results. The call rests on the fitted dose curve; in most records, active means well fitted curve in the direction sought with a large enough effect; inconclusive means small, poorly fitted or top-dose-only effect, or effect the other way; inactive means no such curve, though single readings can be large or run the other way.
On the % scale 0 is the no-effect control and ±100 the full control effect.

The target of the assay is Cytochrome P450 2C19 (Homo sapiens) (UniProt P33261). As to the kind of experiment: Cytochrome panel assay with activity outcomes. The note with it: recombinant CYP, pro-luciferin dealkylation, luminescence, p450-cyp2c19; series mostly up to 57.1 µM; activity, negative = inhibition: at the top concentration.
Cytochrome P450 2C19 (Homo sapiens), sequence (P33261 whole entry, looked up): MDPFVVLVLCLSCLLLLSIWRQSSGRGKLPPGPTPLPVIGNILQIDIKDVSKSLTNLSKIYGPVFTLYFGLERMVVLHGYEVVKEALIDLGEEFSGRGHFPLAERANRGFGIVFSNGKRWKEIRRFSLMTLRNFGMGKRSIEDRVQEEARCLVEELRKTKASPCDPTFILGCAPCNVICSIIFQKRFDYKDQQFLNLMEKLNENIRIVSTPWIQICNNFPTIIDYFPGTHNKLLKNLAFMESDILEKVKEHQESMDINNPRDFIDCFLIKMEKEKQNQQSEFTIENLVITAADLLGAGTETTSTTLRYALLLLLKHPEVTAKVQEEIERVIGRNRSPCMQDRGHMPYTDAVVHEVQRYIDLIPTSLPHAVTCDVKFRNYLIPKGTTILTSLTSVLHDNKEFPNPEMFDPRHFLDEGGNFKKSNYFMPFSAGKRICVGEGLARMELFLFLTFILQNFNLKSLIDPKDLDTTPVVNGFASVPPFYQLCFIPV
Turning to `Cn1cccc1C(=O)N1CCC2(CCCN(c3ccc(-c4ccccc4)cc3)C2)CC1`, the “activity, negative = inhibition” value was -39.1%.
Same read-out and setting: as for `COc1cc(OC)nc(NC(C)=O)n1`, the figure is 14.4%.
In the case of `Cc1ccc(CNC(=O)C2CC(c3ccccc3[N+](=O)[O-])=NO2)o1` (centres undefined), the concentration at half-maximal activity (AC50) was 7.94 µM (active).
For `Cc1cc2ccccn2c1C(=O)c1nc(N2CCOCC2)ncc1Cl`, the half-maximal activity concentration (AC50) is 7.94 µM (active).
As for `C[N+]1(C)CCO[C@](O)(c2ccccc2)C1`, the activity, negative = inhibition was 42.8% [at 11.4 µM].
For `COc1ccc(N(CC(=O)NN=C2CCCC2)S(=O)(=O)c2ccccc2)cc1`, the AC50 is 6.31 µM (active).
For the compound `COCCn1c(=O)c(-c2cccs2)nc2cnc(Oc3ccccc3)nc21`, the AC50 is 10 µM (active).
Take `CCC(C)n1c(NC(=O)c2ccccc2)c(C#N)c2nc3ccccc3nc21` (centres undefined): the AC50 is 28.2 µM (active).
Take `CN(CCc1ccc(Cl)c(Cl)c1)C[C@@H](O)COc1ccc(NS(C)(=O)=O)cc1`: the AC50 is 2 µM (active).
Consider `CSc1nc2ccccc2cc1/C=C(\C#N)c1cccc(Cl)c1`, for which the AC50 is 15.8 µM (active).
`CC(C)OC(=O)c1nnn(-c2nonc2N)c1CSc1ccccn1`: the AC50 was 0.251 µM (active).
On the same count and under the same terms, the figure for `CSc1nc(NC2CCCC2)c([N+](=O)[O-])c(NC2CCCC2)n1` is 5.01 µM (active).
Turning to `O=C1C=C(NCC2CCCO2)C2(CCCCC2)O1` (centres undefined), the “activity, negative = inhibition” value was -39.1%.
As to `CSc1nc(C)c(CCOC(=O)c2cccc(C)c2)c(=O)[nH]1`, the AC50 is 3.16 µM (active).
For the compound `CCOC(=O)c1cc2sc(C)cc2n1CC(=O)N1CCN(C(=O)c2ccco2)CC1`, the AC50 was 25.1 µM (active).
For `CC(C)(C)NC(=O)COC(=O)c1cncc(Br)c1`, the AC50 – broadly, the concentration giving half of the maximal activity seen – is 22.4 µM (active).
With `CC1(C)CC(=O)C(C(C#Cc2ccccc2)C2=C(O)CC(C)(C)CC2=O)=C(O)C1`, the AC50 is 4.47 µM (active).
In the case of `O=c1c(-c2cccs2)nc2cncnc2n1Cc1ccccc1`, the AC50 is 1 µM (active).
Same read-out and setting: the figure for `COc1ccc([N+](=O)[O-])cc1NCc1ccccc1C` is 2.82 µM (active).
The same measure, in the same setting: as for `Cc1cc(NC(=O)c2ccco2)ccc1-n1cnnn1`, the figure is 17.8 µM (active).
`CCCn1nnnc1-c1cc(Cl)cc(Cl)c1`: the “activity, negative = inhibition” value is -63.7%.
For `COc1ccc2cc(CCNC(=O)C3CC3)c(=O)[nH]c2c1`, the “activity, negative = inhibition” value is 15.9%.
For `O=C(CN1CCN(S(=O)(=O)c2ccccc2)CC1)NC(=O)NCc1ccccc1`, the “activity, negative = inhibition” value was -24%.
The same measure, in the same setting: the figure for `CC1(C)CCC(NC(=O)[C@H](N)CCC(=O)O)CC1` is 12.9%.
As for `CC(C)(C)c1[nH]nc2c1C(c1ccc(OC(=O)c3ccco3)cc1)C(C#N)=C(N)O2` (centres undefined), the “activity, negative = inhibition” value is -28.5%.
Take `CC[n+]1c(P(=O)([O-])c2ccccc2)[nH]c2ccccc21`: the “activity, negative = inhibition” value is -15.5%.
For `CCCCn1c(SCC(N)=O)nc2ccc(N3CCOCC3)cc2c1=O`, the “activity, negative = inhibition” value is -12.8%.
Still for that read-out and setting: as for `CO[C@H]1COC(=O)C/C=C\[C@H](C)COC(=O)[C@@H](OCc2ccccc2)/C=C\[C@@H]1C`, the figure is -37% [at 11.4 µM].
For `C[C@@H](c1ccccc1)N1C(=O)[C@H]2[C@H]3[C@H](O)[C@H](O)C/C(=N/OCc4ccccc4)[C@@H]3CC[C@@H]2C1=O`, the activity, negative = inhibition is -24.2% [at 11.4 µM].
Consider `Cc1nn2c3c(cnc2c1-c1ccccc1)C(=O)CC(c1ccccc1)C3` (centres undefined), for which the AC50 was 7.08 µM (active).
For `Cn1cccc1C(=O)N1CCC2(CC1)CCN(c1ccccn1)CC2`, the “activity, negative = inhibition” value is -35.1%.
On the same count and under the same terms, as for `c1ccc(Nc2ncnc3ccc(-c4cccnc4)cc23)cc1`, the figure is -45.8%.
For the compound `O=C1/C(=C/c2cccnc2)SC(=S)N1Cc1ccco1`, the half-maximal activity concentration (AC50) was 3.16 µM (active).
As to `Cc1nc(SCC(=O)c2cc3ccccc3oc2=O)c(C#N)c(C)c1C(=O)Nc1ccccc1`, the “activity, negative = inhibition” value was 7.27%.
On to `FC(F)(F)c1cc(Sc2ccccc2)nc(-c2ccccn2)n1`, for which the “activity, negative = inhibition” value is -107%.
Turning to `FC(F)(F)c1cccc(NC(=S)Nc2ccc(Cl)cc2Cl)c1`, the AC50 was 0.282 µM (active).
With `COc1ccccc1C(=O)O/N=C1/CCCc2c1ccc(OC)c2[N+](=O)[O-]`, the AC50 was 0.631 µM (active).
Turning to `O=C(NCCCn1ccnc1)c1ccc(Br)c(S(=O)(=O)N2CCOCC2)c1`, the AC50 is 17.8 µM (active).
Take `Nc1[nH]n2c(=O)c3c(nc2c1N=Nc1ccccc1)CCCC3`: the “activity, negative = inhibition” value was -28.5%.
On to `O=C(NNC(=O)C1CCN(S(=O)(=O)c2ccc(Cl)cc2)CC1)c1ccc(Cl)cc1`, for which the “activity, negative = inhibition” value was 22.2%.
Still for that read-out and setting: the figure for `O=C(O)/C=C\C(=O)Nc1cccc2c1-c1ccccc1C2=O` is 28.6% [at 11.4 µM].
Consider `O=C(c1ccco1)N1CCC[C@@]2(CCN(c3ccccc3)C2)C1`, for which the AC50 is 5.01 µM (active).
Take `COc1ccccc1-c1cc(N(C)Cc2ccco2)ncn1`: the concentration at half-maximal activity (AC50) was 3.98 µM (active).
Consider `O=C(O)C[C@H](S)C(=O)O`, for which the “activity, negative = inhibition” value was 13.1% [at 11.4 µM].
On to `CC(C)Nc1cc(C(F)(F)F)nc(-c2ccccn2)n1`, for which the “activity, negative = inhibition” value was -40.7%.
For `CN(c1ccccc1)c1nc(-n2ccnc2)nc(-n2ccnc2)n1`, the AC50 is 1.78 µM (active).
In the case of `O=C(N/N=C/c1c[nH]c2ccccc12)c1ccn(Cc2ccc(Cl)cc2Cl)n1`, the AC50 was 2 µM (active).
In the case of `Cc1ccc2nc(SCC(=O)NCc3cccs3)c(C#N)cc2c1`, the “activity, negative = inhibition” value is 13.8%.
With `COCCn1c(=O)cnc2cnc(Oc3ccc(OC)cc3)nc21`, the “activity, negative = inhibition” value is -29.1%.
